Among the data in PubChem BioAssay (NCI) are growth values, retold here.

SMILES strings stand for the structures. Several values for one entry are separate records, joined by “and”; a condition that tells them apart may be missing. Identical values can stand only once. The panel holds about 83,000 compounds, 20% with a hit somewhere; the sample as a whole holds those more often.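 Compound tested at a single concentration for 48 hours in 96-well plates; a percent growth value below 10 was scored as active.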 Some structures have more than one record in an assay (separate samples or runs), and their calls can disagree. Activity calls are given as the source filed them.

Holding throughout (assay): NCI-60 one-dose screen, 48 h (100 = growth as untreated, 0 = no growth, -100 = all killed)
Holding throughout (details): 10 µM unless noted

Assay [1] relates to SR leukemia.
Assay [2] deals with RPMI-8226 leukemia.
Assay [3] concerns OVCAR-8 ovarian.
Assay [4] has as its system OVCAR-5 ovarian.
Assay [5] deals with OVCAR-4 ovarian.
The subject of assay [6] is SK-OV-3 ovarian.
In assay [7] the test system is IGROV1 ovarian.
Assay [8] deals with OVCAR-3 ovarian.
Assay [9] deals with HS 578T breast.
The subject of assay [10] is NCI/ADR-RES ovarian.
The test system of assay [11] is T-47D breast.
Assay [12] relates to BT-549 breast.
Assay [13] deals with MDA-MB-435 melanoma.
Assay [14] has as its system SW-620 colon.
Assay [15] relates to MCF7 breast.
Assay [16] relates to HCC-2998 colon.
For assay [17], the system named is KM12 colon.
Assay [18] relates to HCT-116 colon.

For the compound `Cc1nn(-c2ccccc2)nc1C(=O)Nc1ccccc1C(=O)NCC1CC1`, the growth is 54.5% (inactive) in assay [1]; 92.9% (inactive) and 92% (inactive) in assay [2]; 95.8% (inactive) and 30.7% (inactive) in assay [3]; 99.6% (inactive) and 86.8% (inactive) in assay [4]; 106% (inactive) and 40.5% (inactive) in assay [5]; 99% (inactive) and 91% (inactive) in assay [6]. The growth in [7] is 108% (inactive) and 33.7% (inactive); in assay [8] it was 133% (inactive) and 54.2% (inactive); in assay [9], 127% (inactive) and 24.2% (inactive); in [10] it was 89.6% (inactive) and 41.4% (inactive); in assay [11], 76.8% (inactive) and 28.7% (inactive); in [12], 123% (inactive) and 84.8% (inactive). The growth in assay [13] is 102% (inactive) and 85.9% (inactive); in [14] it was 104% (inactive) and 68.7% (inactive); in assay [15] it was 81.1% (inactive) and 56.5% (inactive); in [16] it was 102% (inactive) and 116% (inactive); in [17], 117% (inactive) and 93.9% (inactive).
Take `O=[N+]([O-])c1ccccc1N(S(=O)(=O)c1ccccc1)S(=O)(=O)c1ccccc1`: the growth in assay [1] is 85.8% (inactive) and 101% (inactive); in assay [2], 85.4% (inactive) and 90.4% (inactive); in assay [3], 98.2% (inactive) and 95.6% (inactive); in assay [4] it was 105% (inactive) and 101% (inactive); in assay [5] it was 115% (inactive); in [6], 109% (inactive) and 111% (inactive). The growth was 99.2% (inactive) and 96.7% (inactive) in assay [7]; 107% (inactive) and 93.5% (inactive) in [8]; 113% (inactive) in assay [9]; 98.9% (inactive) and 86.3% (inactive) in [10]; 105% (inactive) and 92.7% (inactive) in assay [11]; 106% (inactive) in [12]. Also, the growth in assay [13] was 100% (inactive) and 98.1% (inactive); in assay [14], 102% (inactive) and 97.3% (inactive); in assay [15], 127% (inactive); in assay [18], 110% (inactive) and 91.4% (inactive); in assay [17], 96.1% (inactive) and 92% (inactive).
With `CCOc1ccc2c(S(=O)(=O)O)cccc2c1[N+](=O)[O-]`, the growth is 100% (inactive) and 94.2% (inactive) in assay [1]; 98.1% (inactive) and 95.9% (inactive) in [2]; 104% (inactive) and 97.6% (inactive) in assay [3]; 102% (inactive) and 112% (inactive) in [4]; 123% (inactive) and 109% (inactive) in assay [5]; 102% (inactive) and 106% (inactive) in assay [6]. Besides, the growth in [7] is 96.3% (inactive) and 114% (inactive); in assay [8] it was 107% (inactive) and 112% (inactive); in assay [9], 102% (inactive) and 94.5% (inactive); in assay [10], 103% (inactive) and 106% (inactive); in assay [11], 114% (inactive) and 111% (inactive); in assay [12], 119% (inactive) and 103% (inactive). Besides, the growth was 108% (inactive) and 106% (inactive) in assay [13]; 107% (inactive) and 98.2% (inactive) in [14]; 101% (inactive) in assay [18]; 109% (inactive) in assay [16]; 98.1% (inactive) and 103% (inactive) in assay [17].
On to `Nc1cc(-c2cccc(OC(F)(F)F)c2)nc2ccc(N3CCCC3)cc12`, for which the growth in assay [1] is -22.2% (active) and -23.6% (active) and -23.8% (active); in assay [2] it was 4.74% (active) and 17.6% (inactive) and 10.6% (inactive); in assay [3], 11.4% (inactive) and 13.7% (inactive) and 7.39% (active); in [4], 31.7% (inactive) and 38.4% (inactive) and 30.1% (inactive); in [5], 52.5% (inactive) and 55.2% (inactive) and 56.6% (inactive); in assay [6] it was 36% (inactive) and 5.93% (active). For the same compound, the growth in assay [7] is 23.7% (inactive) and 25.6% (inactive) and 24.4% (inactive); in [8], 4.65% (active) and 2.53% (active) and -33% (active); in assay [9], -0.422% (active) and 13.7% (inactive) and 27.5% (inactive); in [10], 5.44% (active) and 3.14% (active) and 11.7% (inactive); in assay [11], 99.2% (inactive) and 100% (inactive) and 87.9% (inactive); in assay [13], -9.34% (active) and -21.4% (active) and -35.8% (active). Moreover, the growth in assay [14] is 26.8% (inactive) and 32% (inactive) and 21.7% (inactive); in [15], 15.4% (inactive) and 14.9% (inactive) and 15.8% (inactive); in assay [18] it was 2.86% (active) and 5.92% (active) and 2.47% (active); in assay [17], 10.1% (inactive) and 14.3% (inactive) and 3.24% (active).
Turning to `O=C=NC(c1ccccc1)(c1ccccc1)c1ccccc1`, the growth in assay [1] is 96.2% (inactive); in assay [2] it was 119% (inactive); in assay [3], 97.4% (inactive); in [4], 99.1% (inactive); in [5], 115% (inactive); in assay [6] it was 89.1% (inactive). The growth in assay [7] was 105% (inactive); in assay [8] it was 116% (inactive); in assay [9], 111% (inactive); in [10], 109% (inactive); in [12], 103% (inactive); in assay [14] it was 107% (inactive). Besides, the growth in assay [15] is 102% (inactive); in assay [18] it was 93.5% (inactive); in assay [16], 111% (inactive); in assay [17] it was 103% (inactive).
